Screen size: about 310,000 compounds; about 1,400 (0.45%) were called active. This is one part of a sample in which actives are shown more often than they occur.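 How the source made its calls: active means B-score, a plate-corrected calcium signal, over three deviations above library mean, with baseline fluorescence within five deviations of library mean; inactive means the rest.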
The compounds below were run against Regulator of G-protein signaling 4 (Homo sapiens) (UniProt P49798) (assay: blockers of RGS4 function in M3R calcium signaling – cell-based, HEK293 M3R inducible RGS4, calcium flux, primary screen (AID 463165;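 further: RGS4 expression induced by doxycycline in cells with stable M3 receptor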;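 on B-score: B-score is computed from the integrated fluorescence ratio over baseline after carbachol; higher B-score means a larger calcium signal and so more RGS4 inhibition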)). Details: Fluo-4 calcium flux, at 10 µM; B-score: active compounds read high unless noted; outcome: triggered by carbachol at its EC20 unless noted.
Sequence of Regulator of G-protein signaling 4 (Homo sapiens) (P49798 whole entry, looked up): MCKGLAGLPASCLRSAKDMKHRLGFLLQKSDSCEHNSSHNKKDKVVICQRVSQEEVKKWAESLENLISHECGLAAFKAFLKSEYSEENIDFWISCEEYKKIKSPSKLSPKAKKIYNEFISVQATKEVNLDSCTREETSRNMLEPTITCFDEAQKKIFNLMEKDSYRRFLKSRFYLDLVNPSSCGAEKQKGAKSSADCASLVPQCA

SMILES | B-score | outcome
COC(=O)CN1C(=O)C2(C(C(=O)OC)=C(N)Oc3ccccc32)C2=C1CC(C)(C)CC2=O (stereo not given) | – | inactive
COC(=O)C1=C(c2ccccc2)C[C@@H]2CC[C@H]1N2C(=O)NCc1ccco1 | – | inactive
Cc1cccc(N2C(=O)NC(=O)/C(=C\c3cnn(-c4ccccc4)c3)C2=O)c1 | – | inactive [setting not given]
Cc1ccc2c(c1)=C/C(=C\c1c(O)[nH]c(=O)[nH]c1=O)C(=O)N=2 | 5.31 (active) | –
Cc1cc(/C=C2/C(=O)NC(=O)N(Cc3ccco3)C2=O)c(C)n1-c1ccc(C(=O)O)cc1 | – | inactive [setting not given]
O=C1N=c2ccccc2=C/C1=C\c1c(O)[nH]c(=S)[nH]c1=O | – | inactive [setting not given]
O=C(N/N=C/c1c(O)n(C2CC2)c(=S)[nH]c1=O)c1ccccc1 | – | inactive [setting not given]
O=C(N/N=C/c1c(O)n(Cc2ccccc2)c(=O)[nH]c1=O)c1ccccc1 | 5.25 (active) | –
CN(C)CC1Oc2ccccc2OC1(O)c1ccccc1 (stereo not given) | – | inactive
O=C1NC(=O)N(c2ccccc2)C(=O)/C1=C/c1ccc([N+](=O)[O-])s1 | 4.87 (active) | –
O=C1NC(=O)N(Cc2ccco2)C(=O)/C1=C\c1cccn1CCOc1ccccc1 | – | inactive [setting not given]
O=c1[nH]c(O)c(C=Nc2cc(F)cc(F)c2)c(=O)[nH]1 | – | inactive [setting not given]
O=c1[nH]c(=O)n(Cc2ccccc2)c(O)c1/C=N/Nc1c(F)c(F)c(F)c(F)c1F | – | inactive [setting not given]
CC(C)(C)c1ccc(OC(=O)N2CCCCC2)cc1 | – | inactive
CC(C)c1ccc(OCC(=O)N2CCCN(C)CC2)cc1 | – | inactive
O=C(CCNS(=O)(=O)c1ccccc1)Nc1ccc(Cl)cc1C(=O)c1ccccc1 | – | inactive
O=C1NC(=O)N(Cc2ccco2)C(=O)/C1=C\c1ccc(-c2ccc(F)cc2)o1 | 15.5 (active) | –
CC1CCC(N(C)C2CCN(C)CC2)CC1 (stereo not given) | – | inactive
C=CC12CN(C)[C@@H]3C4CO[C@H](C[C@H]41)[C@]1(C(=O)Nc4ccccc41)[C@@H]32 (stereo not given in full) | – | inactive
O=C1NC(=O)N(c2ccc(F)cc2)C(=O)/C1=C/c1ccc2c(c1)CCCN2Cc1ccccc1 | – | inactive [setting not given]
